Test results published in a collection of fitness landscapes (doi:10.1126/science.1257360).
Whole data set: some 140,000 sequences, median “enrichment ratio after two sorts for PhoP signalling” near 0, cut for the highest 2% near 11. For the sample, the highest values were picked, then their nearest neighbours and some sequences at random.

B1: PhoQ; a variant is named by its letters at X, in order, P23837 (parent)
chain: MKKLLRLFFPLSLRVRFLLATAAVVLVLSLAYGMVALIGYSVSFDKTTFRLLRGESNLFYTLAKWENNKLHVELPENIDKQSPTMTLIYDENGQLLWAQRDVPWLMKMIQPDWLKSNGFHEIEADVNDTSLLLSGDHSIQQQLQEVREDDDDAEMTHSVAVNVYPATSRMPKLTIVVVDTIPVELKSSYMVWSWFIYVLSANLLLVIPLLWVAAWWSLRPIEALAKEVRELEEHNRELLNPATTRELTSLVRNLNRLLKSERERYDKYRTTLTDLTHSLKTPLXXLQXXLRSLRSEKMSVSDAEPVMLEQISRISQQIGYYLHRASMRGGTLLSRELHPVAPLLDNLTSALNKVYQRKGVNISLDISPEISFVGEQNDFVEVMGNVLDNACKYCLEFVEISARQTDEHLYIVVEDDGPGIPLSKREVIFDRGQRVDTLRPGQGVGLAVAREITEQYEGKIVAGESMLGGARMEVIFGRQHSAPKDE

Variants of: B1
Assay: enrichment ratio after two sorts for PhoP signalling (ratio (wild type AVST 3.29)); higher = more functional
Settings: with PhoP (E. coli)

LKST and GVIN cannot be ordered by enrichment ratio: at most 0.25 for the first, at most 0.25 for the second.

MQIN and QHSN cannot be ordered by enrichment ratio: at most 0.25 for the first, at most 0.25 for the second.

Going from YAPD to QLGK, the enrichment ratio rises from at most 0.25 to 3.11.

First: MDFQ
Second: SSCM
The enrichment ratio of the first is lower: at most 0.25 for the first, 19 for the second.

Going from YRCM to SSCK, the enrichment ratio rises from at most 0.25 to 4.35.

Going from YSCK to VNCM, the enrichment ratio rises from at most 0.25 to 4.53.

First: YSCM
Second: AINP
The enrichment ratio of the first is higher: 12.8 for the first, at most 0.25 for the second.

SWTQ and RGMH cannot be ordered by enrichment ratio: at most 0.25 for the first, at most 0.25 for the second.

Compared with THMH, HGMH is lower in enrichment ratio: 13.2 for the first, at most 0.25 for the second.

Going from AYMH to AGMH, the enrichment ratio rises from at most 0.25 to 26.

Compared with AGWR, TGMH is higher in enrichment ratio: at most 0.25 for the first, 14.5 for the second.

AHMH and NHMH cannot be ordered by enrichment ratio: at most 0.25 for the first, at most 0.25 for the second.

PWRH and DSMV cannot be ordered by enrichment ratio: at most 0.25 for the first, at most 0.25 for the second.

ALNP and ILLI cannot be ordered by enrichment ratio: at most 0.25 for the first, at most 0.25 for the second.

IWRF and LDDP cannot be ordered by enrichment ratio: at most 0.25 for the first, at most 0.25 for the second.

Going from AICF to PLCF, the enrichment ratio falls from 13.5 to at most 0.25.

NMCF and MMCF cannot be ordered by enrichment ratio: at most 0.25 for the first, at most 0.25 for the second.

Compared with AMCF, NICF is lower in enrichment ratio: 12.3 for the first, at most 0.25 for the second.

Compared with THCF, NHCF is lower in enrichment ratio: 17.5 for the first, at most 0.25 for the second.

Going from SHCF to AKCF, the enrichment ratio falls from 7.35 to 1.73.

Compared with WICF, ALCF is higher in enrichment ratio: at most 0.25 for the first, 13.2 for the second.

IASH and FYVH cannot be ordered by enrichment ratio: at most 0.25 for the first, at most 0.25 for the second.

ESKG and WMCQ cannot be ordered by enrichment ratio: at most 0.25 for the first, at most 0.25 for the second.

VWMT and PQSG cannot be ordered by enrichment ratio: at most 0.25 for the first, at most 0.25 for the second.

VPYN and AAPG cannot be ordered by enrichment ratio: at most 0.25 for the first, at most 0.25 for the second.

DMIH and MFGN cannot be ordered by enrichment ratio: at most 0.25 for the first, at most 0.25 for the second.

Compared with SKFA, SQAI is higher in enrichment ratio: at most 0.25 for the first, 15.1 for the second.

Going from SKAI to SLAI, the enrichment ratio rises from 14 to 15.7.

First: SAAI
Second: VLAI
The enrichment ratio of the first is higher: 7.86 for the first, at most 0.25 for the second.

WLAI and SKPA cannot be ordered by enrichment ratio: at most 0.25 for the first, at most 0.25 for the second.

IQAI and YGYC cannot be ordered by enrichment ratio: at most 0.25 for the first, at most 0.25 for the second.

YRGI and YDSS cannot be ordered by enrichment ratio: at most 0.25 for the first, at most 0.25 for the second.

AHPL and RPNK cannot be ordered by enrichment ratio: at most 0.25 for the first, at most 0.25 for the second.

Compared with KYLE, SQLE is higher in enrichment ratio: at most 0.25 for the first, 16.5 for the second.

DPLE and SPLE cannot be ordered by enrichment ratio: at most 0.25 for the first, at most 0.25 for the second.

Going from SFLE to SEVE, the enrichment ratio rises from at most 0.25 to 6.62.

Compared with QELE, SSLE is higher in enrichment ratio: at most 0.25 for the first, 12 for the second.

Going from SELE to NELE, the enrichment ratio falls from 21.5 to at most 0.25.

First: KSLE
Second: FELE
The enrichment ratio of the first is lower: at most 0.25 for the first, 20.4 for the second.

LDMG and LDRD cannot be ordered by enrichment ratio: at most 0.25 for the first, at most 0.25 for the second.

SKTY and FKIR cannot be ordered by enrichment ratio: at most 0.25 for the first, at most 0.25 for the second.

PKAM and NVYD cannot be ordered by enrichment ratio: at most 0.25 for the first, at most 0.25 for the second.
